Pf Dd2 growth: Plasmodium falciparum Dd2 growth inhibition; P. falciparum Dd2 growth, SYBR Green, 72 h; Potency, µM (top dose mostly 28.9 µM), without a hit: at the highest dose activity, negative = inhibition, hits mostly inhibitors; hit rate 4.3% among 120,000; AID 1347417; active means well fitted inhibition curve with a large enough effect;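 further: plate controls were DMSO vehicle for no effect and reference drug for full effect; nearly all actives have a fitted effect of over 65% in size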
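Infected erythrocytes (Dd2, 0.3% parasitemia, 2.5% hematocrit final) are added to compound in RPMI-1640/Albumax II medium, grown 72 h at 37C in low oxygen, then lysed with saponin/Triton-X containing SYBR Green and read by fluorescence.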
* = called active by the depositor; i = inactive; ! = not active in a repeat; [ ] = remark or other dose. This is one part of a sample in which hits are shown more often than they occur. Potency means the concentration at half of the fitted maximal effect.

SMILES	Pf Dd2 growth
COCCN1C(=O)c2ccccc2C(C(=O)Nc2nc(C(=O)OC)c(C(C)C)s2)C12CCCC2 (stereo not drawn)	11µM*
O=C(NC1CCCCC1)c1cc2c(s1)CCN(C(=O)c1ccc(F)cc1)C2	i
CCc1ccccc1NC(=O)Cn1c(=O)n(-c2ccccc2)c(=O)c2oc3ccccc3c21	14%
CCc1ccccc1NC(=O)Cn1c(-c2ccc(F)cc2)nc(C)c(CCO)c1=O	-11%
CC(C)CCN1CCC(Oc2ncccc2C(=O)N(C)C)CC1	-21%
O=C(O)[C@H]1C[C@H](C(=O)N2CCCC2)CN(Cc2ccncc2)C1	10%
O=[N+]([O-])c1ccc(O)c(-c2ccnc3cc(-c4ccccc4)nn23)c1	10µM*
Cc1ccc(NCc2ccccc2-c2nnc(-c3ccccc3Cl)o2)cc1Cl	-24%
CCN1C(=O)c2ccccc2S(=O)c2ccc(C(=O)N3CCN(c4cc(Cl)ccc4C)CC3)cc21 (stereo not drawn)	8.9µM*
CC(C)N1CCN(C(=O)CCC[C@@H]2[C@H]3CCCN4CCC[C@@H](CN2Cc2ccccc2)[C@@H]34)CC1	4µM*
O=C(Cn1ccc2cc(S(=O)(=O)N3CCCCCC3)ccc21)NCc1cccc(Cl)c1	-15%
CN(C)C[C@@H]1CN(Cc2ccccc2)C[C@H]1NC(=O)C1CCOCC1	62%
CC(=O)N1CCC(N[C@@H]2CO[C@H](CNC(=O)c3ccncc3)[C@H]2O)CC1	32%[44.1 µM]
O=C1CCN(S(=O)(=O)c2ccccc2)CCCCCCN1	22%
COC[C@H]1CCCN1[C@@H]1[C@H](O)[C@H](CO)O[C@@H]1CNC(=O)Nc1ccccc1	2%[44.1 µM]
CCOC(=O)c1noc2ncn(CC(=O)Nc3cc(Cl)ccc3OC)c(=O)c12	25%
CNC(=O)[C@@H]1CN(C(=O)CCc2cccc(OC)c2)C[C@H]1c1n[nH]c(C)n1	-4%
CC(C)(C)C1CCc2c(sc(NC(=O)c3ccncc3)c2C(=O)Nc2ccccc2Cl)C1 (stereo not drawn)	15%
O=C(N1c2ccccc2CC1c1nnc(C2CCOCC2)o1)C1(c2ccccc2)CC1 (stereo not drawn)	i
COc1cccc(Nc2cc3c(cn2)CN(Cc2cccnc2)CCN3)c1	-15%[44.1 µM]
O=C(CC1C(=O)NCCN1Cc1cccc(Oc2ccccc2)c1)NC1CCOCC1 (stereo not drawn)	-32%
CCOC(=O)c1cnn(-c2ccc(OC)cc2)c1C1CCN(C(=O)OC(C)(C)C)CC1	7.9µM*
Cc1nocc1C(=O)N1C[C@@H](COCC2CC2)[C@H](c2ccccn2)C1	13%
COc1cccc(OCc2nc3c(n2Cc2ccccc2)C(=O)N(Cc2cccc(Cl)c2)CCN3)c1	13µM*
Cc1nn(-c2ccc(F)cc2)c(C)c1[C@@H]1C=C[C@@H](NS(=O)(=O)c2cccs2)C1	i
SMILES	Pf Dd2 growth
Cc1noc(C)c1CCNC(=O)C1CCCN(S(C)(=O)=O)CCC(=O)NCC1 (stereo not drawn)	11%
CC(C)C(=O)NC1CCN(c2cnn(C)c(=O)c2)CC1	22%
CN(Cc1ccc(N2CCNC2=O)cc1)CC1CCCN(CCc2ccc(F)cc2)C1 (stereo not drawn)	13µM*
COc1ccc(NC(=O)c2c(C)oc3ccc(O)c(CN4CCCC(C)C4)c23)cc1Cl (stereo not drawn)	0.4µM*
Cc1ccccc1C(=O)N1CCC(C(=O)Nc2ccc(F)cc2F)CC1	38%
CC(=O)c1cccc(NC(=O)Cn2cccc2-c2nc(-c3ccc4c(c3)OCO4)no2)c1	i
O=S(=O)(c1cccc(Cl)c1)c1nnn2c1nc(NCc1ccc3c(c1)OCO3)c1sccc12	-11%
COCCOC1CN(C2CCN(C(=O)c3ccc(OC)c(F)c3)CC2)C12CCCCC2 (stereo not drawn)	i
COc1ccc(-n2nc3n(c2=O)CCN([S+](=O)([O-])c2c(C)noc2C)C3)cc1	4%
CC(C)(C)c1ccc(OCC(=O)NC(Cc2c[nH]c3ccccc23)C(=O)O)cc1 (stereo not drawn)	-1%
CCCCS(=O)(=O)NC1CCc2nn(CC3CC3)c(=O)n2CC1 (stereo not drawn)	i
CCOc1cccc(-c2noc(-c3nnn4c3COC(c3ccc(F)cc3)C4)n2)c1 (stereo not drawn)	i
O=C(Nc1nccs1)c1ccc2c(c1)OCCN(C1CCC1)C2	7.9µM*
CC(NC(=O)Cn1ccc2cc(S(=O)(=O)N3CCCCCC3)ccc21)c1ccccc1 (stereo not drawn)	22%
COc1ccccc1CNC(=O)c1ccc2c(c1)N(Cc1cccc(C)c1)C(=O)c1ccccc1S2(=O)=O	-9%
O=C1Nc2ccc(-c3ccccc3F)cc2C(=O)N2C[C@@H](NS(=O)(=O)c3ccc(F)cc3)C[C@@H]12	i
CCOC(=O)C1CCCN(c2ncnc3c2cnn3-c2ccc(C)c(Cl)c2)C1 (stereo not drawn)	62%
O=C(COC(=O)CCCC1=NS(=O)(=O)c2ccccc2N1)Nc1ccc(Br)cc1	39%
CCNC(=O)[C@@H]1C[C@H](n2cc(CN(C)C(=O)NC3CCCCC3)nn2)CN1	-5%
OCC1(Cc2ccccc2)CCN(Cc2ccccc2-c2ccco2)CC1	8.9µM*
CCCCOc1ccc(C(=O)NCCc2sc(-c3cccc(F)c3)nc2C)cc1	i
